High-throughput results as filed in PubChem BioAssay.
Sampled rows, rich in hits. Any-hit rate of the full collection: about 2.9%.
KDM5B inhibitor: inhibitors of human KDM5B histone demethylase; KDM5B demethylase, FDH-coupled NADH fluorescence (FDH is formaldehyde dehydrogenase); Potency, µM (highest dose often 57.7 µM), most hits filed as inhibitors; 2.6% of 220,000 active; note: potency is the fitted concentration of half-maximal effect; 0% is about no effect; nearly all actives have a fitted effect of over 70% in size
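Here, H3K4me3 peptide (12.5 µM in substrate mix) is demethylated by KDM5BΔAP, 200 nM final, after 10 min compound exposure. Formaldehyde product is coupled through FDH (0.25 U/mL in mix) to NADH fluorescence; 30-min ΔRFU feeds dose-response curves.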
IP6K1 inh: IP6K1 kinase inhibition | AID 1645851 | activity change, % (series mostly up to about 58 µM) | Q92551 | 0.81% of 140,000 active | IP6K1 kinase, ADP-Glo luminescence, 2 h; stronger effect = lower value; in the data active = activity change below about -25%; note: % is set by controls: 0 for no effect and ±100 for the full control effect
Target sequence (Q92551 whole entry, looked up): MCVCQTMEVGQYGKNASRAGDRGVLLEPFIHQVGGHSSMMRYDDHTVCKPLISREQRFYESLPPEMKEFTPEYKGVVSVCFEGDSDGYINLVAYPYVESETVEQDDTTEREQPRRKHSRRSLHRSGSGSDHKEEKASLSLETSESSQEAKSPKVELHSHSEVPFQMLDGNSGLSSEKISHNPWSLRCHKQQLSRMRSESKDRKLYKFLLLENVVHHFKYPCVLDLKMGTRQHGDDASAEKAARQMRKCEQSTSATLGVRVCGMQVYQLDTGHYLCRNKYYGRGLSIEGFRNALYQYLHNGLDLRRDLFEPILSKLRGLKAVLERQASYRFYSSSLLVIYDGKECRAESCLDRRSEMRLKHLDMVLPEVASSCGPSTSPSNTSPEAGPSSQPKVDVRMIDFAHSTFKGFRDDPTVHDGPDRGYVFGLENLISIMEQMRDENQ
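ADP-Glo luminescence measures ADP made by human IP6K1 during a 2 h RT reaction with ATP/IP6 (mix at 1.3 mM/130 uM); top library doses 57.5 and 19.1 uM final.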
HEK293 viab: counter-screen for SNCA expression inhibitors: cell viability; 0.12% of 150,000 active; Potency, µM (doses to about 57.1 µM), without a hit: at the highest dose activity change, negative = cytotoxicity, most hits filed as cytotoxic; HEK-293-SNCA-luc viability, GF-AFC fluorescence, 24 h;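 note: potency is the fitted concentration of half-maximal effect; 0% = DMSO-treated cells and -100% = medium-only wells without cells; nearly all actives have a fitted effect of over 30% in size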
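Cytotoxicity counterscreen: after 24 h compound treatment of genome-edited SNCA-luciferase HEK-293 cells, live-cell protease substrate GF-AFC read by fluorescence after 30 min; activity scaled between DMSO (0%) and medium-only (-100%), curves Hill-fitted.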
SNCA expr inhib: reduces expression of the alpha-synuclein gene. HEK-293 SNCA-luciferase knock-in, luminescence, 24 h. Potency, µM (titrated, usually from 57.2 µM), inactives show top-dose activity change, negative = inhibition, hits mostly inhibitors. 0.17% of 140,000 active. AID 1671194;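 note: potency is the fitted concentration of half-maximal effect; plate controls were DMSO cells for no effect and cell-free wells for full effect; nearly all actives have a fitted effect of over 45% in size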
The depositor's hits bear a star; i = inactive; ? = inconclusive; . = not tested or not shown; ! = not active in a repeat; [ ] = dose if it differs, or a comment. Unless noted, calls come from the whole dose curve; as a rule, active = well fitted curve in the direction sought with a large enough effect; inconclusive = small, poorly fitted or top-dose-only effect, or another doubt; inactive = no such curve, though single readings can be large; an effect the other way counts as inactive or inconclusive.

SMILES | KDM5B inhibitor | IP6K1 inh | HEK293 viab | SNCA expr inhib
CCC(C)Nc1ncnc2c1CN(C1CCNCC1)C(=O)CN2C (centres undefined) | 35µM* | 1 | 0% | 8%
COc1ccc(CCc2nc3nccc(-c4ccc(F)cc4)n3n2)cc1OC | i | 6 | 21% | 2%
O=C(C[C@@H]1C(C(=O)O)=CO[C@@H](O[C@@H]2O[C@H](CO)[C@@H](O)[C@H](O)[C@H]2O)/C1=C\CO)OCCc1ccc(O)c(O)c1 | . | 3 | -13%[23.9 µM] | .
CN1CCOc2c(C(=O)NCCc3cnc[nH]3)cc(-c3ccccc3F)cc21 | 32µM* | -9 | -20%[87.6 µM] | -17%[87.6 µM]
Cc1c(-c2ccccc2F)[nH]c2ccc(CNC(=O)Cn3ccc(=O)[nH]c3=O)cc12 | 32µM* | -3 | -10% | 50%
O=C(NCCCN1CCOCC1)c1cccnc1N1CC2CC(C1)[C@H]1CCCC(=O)N1C2 (some centres undefined) | 28µM* | 4 | 2% | 10%
COc1ccc(-c2noc([C@@H]3CCCN3C(=O)Cc3ccccc3Cl)n2)cc1OC | 28µM* | 0 | -18% | -10%
COC[C@@H]1CN(c2cnccn2)C[C@H]1C(=O)NCc1ccccc1F | 20µM* | 0 | ? | -6%
Cn1cc(-c2cnc3[nH]cc(CC(=O)NCc4cccc(F)c4)c3c2)cn1 | 32µM* | -16 | -1%[87.6 µM] | 21%[87.6 µM]
O=C1COc2ccc(-c3ccoc3)nc2CN1CCOc1ccccc1 | ? | -12 | -4%[87.6 µM] | 5%[87.6 µM]
CCC(=O)Nc1ccc(-c2c(-c3cc(OC)cc(OC)c3)nn(-c3ccc(C)cc3)c2OC(C)=O)cc1 | 28µM* | 1 | -5% | -7%
CC(C)C(=O)Nc1ccc(C2(C(=O)N3CCCCC3)CCCCC2)cc1 | i | -3 | -10% | 2%
CCOC(=O)c1cc(-c2ccc(C)cc2)n(CCC(=O)Nc2nc3c(C)cccc3s2)c1C | ? | 5 | -11% | 14µM*
CCC(C=C[C@@H]1OC(=O)C=C[C@H]1C)=C[C@H](C)CC=CC(C)=C[C@@H](C)C(=O)[C@@H](C)[C@H](O)[C@@H](C)CC(C)=CC(=O)O | . | . | ? | 0.16µM*
COCC(=O)N[C@H]1C[C@H]2C(=O)Nc3ccc(/C=C/c4ccccc4)cc3C(=O)N2C1 | i | -12 | -5%[87.6 µM] | 24%[87.6 µM]
c1ccc(CN2CCC[C@H]2c2nc(-c3ccc(N4CCOCC4)nc3)no2)cc1 | 32µM* | 1 | -8%[87.6 µM] | 5%[87.6 µM]
CCNC(=O)N1CCCC1c1noc(CCC(=O)NCC2CCCCC2)n1 (centres undefined) | i | 19 | -6% | ?
c1cncc(COc2cc3c(cn2)NCCN(Cc2ccsc2)C3)c1 | 35µM* | -17 | 2%[87.6 µM] | -18%[87.6 µM]
O=C1CC(c2ccccc2)N(S(=O)(=O)c2cccc(F)c2)CCCCCN1 (centres undefined) | i | -3 | -16% | ?
O=C(O)c1ccnc(-c2ccnc(NCCN3CCCCC3=O)n2)c1 | 22µM* | 44 | 4% | -22%
NCCC(=O)Nc1cc(F)ccc1F | i | . | . | .
Cc1ccc(C(=O)N2CCN(c3oc(C4CC4)nc3C#N)CC2)c(C)n1 | i | . | . | .
CCc1noc([C@@H]2CC(F)(F)CN2C(=O)CCn2cccn2)n1 | i | 3 | -4% | -12%
Cc1cn2nc(C(=O)NCc3ccc(F)cc3)cc2c(N(C)Cc2ccccc2)n1 | 25µM* | 11 | -20% | -20%
CCc1ccc(S(=O)(=O)N2CC(C(=O)NC3CCCCC3)C3(CCOCC3)C2)cc1 (centres undefined) | i | 6 | -10% | 8%
SMILES | KDM5B inhibitor | IP6K1 inh | HEK293 viab | SNCA expr inhib
CN1CCN(c2ccc(C(=O)Nc3n[nH]c4ccc(Cc5cc(F)cc(F)c5)cc34)c(NC3CCOCC3)c2)CC1 | . | -12 | 27µM*! | ?
CCCN1CCc2nc(C(=O)Nc3nc(C)cs3)oc2CC1 | i | -7 | 2%[87.6 µM] | 21%[87.6 µM]
COCc1ccc2c(c1)c(OC(C)(C)C(=O)NC(C)C)nn2Cc1cccc(OC)c1 | 35µM* | -8 | -1%[87.6 µM] | -4%[87.6 µM]
O=C(NCC(c1ccccn1)N1CCOCC1)c1cccc(-n2cnnc2)c1 (centres undefined) | ? | -7 | 2% | -1%
CN(Cc1ccccc1)c1ccc2cc(S(=O)(=O)N3CCCCC3)ccc2n1 | i | -1 | 3% | 25µM*
c1ccc(CCCNc2ncncc2-c2nc(-c3ccccc3)no2)cc1 | 28µM* | -11 | 11% | -17%
O=C(Nc1ccc(Cl)nc1)c1ccn2cncc2c1 | i | 7 | 6%[87.6 µM] | 48%[87.6 µM]
CCCNC(=O)Cn1ccn2nc3c(c2c1=O)CCCC3 | i | 29 | 2% | -4%
Clc1ccc2ncc(-c3cccc(NC4CNC4)n3)n2c1 | . | -4 | -30% | 0.61µM*
c1cncc(C2=NOC3(CCN(Cc4cccc5ccccc45)CC3)C2)c1 | i | 11 | -20% | -1%
